{"source": "ChEMBL document CHEMBL4513216", "about": "“Probing the Open Global Health Chemical Diversity Library for Multistage-Active Starting Points for Next-Generation Antimalarials” (ACS Infect Dis, 2020)", "note": "The whole screen tested about 69,000 compounds, of which about 8,600 (12%) showed an effect of 50% or more. For the sample, strong results were picked, then their nearest neighbours and some compounds at random.", "data": [{"tested_on": "Plasmodium berghei", "test": "Screen against P. berghei liver stage (PbLuc), transformed with Luciferase, at 10uM", "assay_type": "functional, HepG2", "details": "tested at 10 uM", "units": {"INHIBITION": "%"}, "values": [{"compound": "Cc1cnn(CC2CCCCN2C(=O)Cc2cccc(F)c2)c1", "note": "(stereo not drawn)", "INHIBITION": 35.9}, {"compound": "CC(C)c1nnc(NC(=O)NC2CCN(Cc3ccccc3)C2)s1", "note": "(stereo not drawn)", "INHIBITION": -15.05}, {"compound": "c1ccc(COC2CCN(Cc3cc4n(n3)CCCNC4)CC2)nc1", "INHIBITION": 37.9}, {"compound": "Cc1c(Cl)cccc1NC(=O)CCNc1ccc(C#N)cn1", "INHIBITION": -128}, {"compound": "Cc1ccc(-c2c[nH]c([C@@H]3COCCN3Cc3ncc[nH]3)n2)cc1", "INHIBITION": 46.6}, {"compound": "Cc1nnc(CN(C)C2CCN(CCc3ccccn3)CC2)o1", "INHIBITION": 21.5}, {"compound": "CC(=O)NCCCNC(=O)N1CCN(c2cc(F)ccc2F)CC1", "INHIBITION": -15}, {"compound": "Cc1cc(C(=O)N(C)Cc2ccn[nH]2)c(NC(=O)C(C)(C)C)s1", "INHIBITION": 51.3}, {"compound": "Cc1cccc(C(Nc2nccc(-c3ccc(C)nc3C)n2)C2CC2)n1", "note": "(stereo not drawn)", "INHIBITION": -11.2}, {"compound": "CC(NC(=O)NCCCn1ccnc1)c1nncn1C", "note": "(stereo not drawn)", "INHIBITION": -6.61}, {"compound": "CCN1CCN(CC(O)c2ccc(OC(F)(F)F)cc2)CC1", "note": "(stereo not drawn)", "INHIBITION": 56.1}, {"compound": "CCN1CCN(C(=O)c2cnc(Cc3c(Cl)cccc3Cl)nc2O)CC1", "INHIBITION": 8.11}, {"compound": "CCS(=O)(=O)NC1CCCN(c2ccc(F)cc2C)C1=O", "note": "(stereo not drawn)", "INHIBITION": 5.29}, {"compound": "Cc1ccc(NC(=O)Cn2cc(I)cn2)cc1C", "INHIBITION": 66.5}, {"compound": "COc1ccc(OC)c2c(C)cc(N(CCO)CCO)nc12", "INHIBITION": 1.79}, {"compound": "CCSc1ccccc1C(=O)NCC1CCN(Cc2ccsc2)CC1", "INHIBITION": 13.6}, {"compound": "CNC(=O)Cc1nc(CNc2ccc(SC)c(F)c2)cs1", "INHIBITION": 80.7}, {"compound": "Cc1c(C(=O)N[C@H]2CN(CCS(C)(=O)=O)C[C@@H]2C2CC2)cnn1C", "INHIBITION": 29}, {"compound": "OCc1cn(Cc2cccc(C(F)(F)F)c2)nn1", "INHIBITION": -5.1}, {"compound": "O=C(CN1CCCS1(=O)=O)Nc1ccc(OC2CCCC2)cc1", "INHIBITION": -5.94}, {"compound": "Cc1nn(C)c(C)c1CCNC(C)c1ccc(-n2ccnc2C)cc1", "note": "(stereo not drawn)", "INHIBITION": 87.6}, {"compound": "CCc1cc(NC2CCS(=O)(=O)C2)nc(N2CCCCC2)n1", "note": "(stereo not drawn)", "INHIBITION": 52.6}, {"compound": "Cc1noc(CCNC(=O)NCC(=O)NCc2ccccc2)n1", "INHIBITION": -176}, {"compound": "Cc1noc(C)c1CN(C)C(=O)COc1cccc(C#N)c1", "INHIBITION": 8.08}, {"compound": "COc1c[nH]c(C(=O)N2CCN(c3ccc(Cl)cc3)CC2)cc1=O", "INHIBITION": 13.9}, {"compound": "CNC(=O)c1cccc(CN2CCN(C3=NCC(C)(C)S3)CC2)c1", "INHIBITION": 28.7}, {"compound": "CNC(=O)CCc1cccc(C2CCCN(c3cc(C)ncn3)C2)n1", "note": "(stereo not drawn)", "INHIBITION": 44.8}, {"compound": "CO[C@H]1CNC[C@@H]1NC(=O)c1cc(C)nc2ccc(C)cc12", "INHIBITION": -100}, {"compound": "COc1cc(CN(CCCN(C)C)Cc2ccccn2)cc2c1OCO2", "INHIBITION": 18.9}, {"compound": "COC(=O)CSCc1nc(-c2ccc(Cl)cc2)no1", "INHIBITION": 48.8}, {"compound": "Cc1noc(O)c1Cc1ccc2ccccc2c1", "INHIBITION": -26.2}, {"compound": "Cc1noc([C@@H]2C[C@H]3OCC[C@H]3N(C(C)C)C2)n1", "INHIBITION": -18.2}, {"compound": "O=C1CO[C@@H]2CN(CC3CCOC3)C[C@H]2N1Cc1cccc(F)c1", "note": "(stereo partly drawn)", "INHIBITION": 27.6}, {"compound": "CC(C)n1nc2c(cc1=O)CN(c1ncnc3ccccc13)CC2", "INHIBITION": 94.5}, {"compound": "Cc1cnn(CCNc2cnc3ccccc3n2)c1", "INHIBITION": -68.3}, {"compound": "CCOC1CCN(C(=O)NCc2cccc(-n3cccn3)c2)CC1", "INHIBITION": 1.98}, {"compound": "CC(=O)NCCNC(=O)c1cnc(C(C)(C)C)s1", "INHIBITION": 30.6}, {"compound": "CC(C)Oc1ccc(CNC(=O)CN(C)S(C)(=O)=O)cc1F", "INHIBITION": 13.375}, {"compound": "CCN(C)c1ncnc2c1CCN(C(=O)Cc1ccccn1)CC2", "INHIBITION": 34.4}, {"compound": "CN1C(=O)CC(c2ccccc2)C12CCN(CC1CC1)CC2", "note": "(stereo not drawn)", "INHIBITION": -40.5}, {"compound": "CCc1cccc(C)c1NC(=O)NCCCN(CC)S(C)(=O)=O", "INHIBITION": -17.7}, {"compound": "CC(=O)N1CCc2nc(-c3ccccc3)nc(NC(C)C)c2CC1", "INHIBITION": 59.3}, {"compound": "c1cc(CO[C@@H]2CC[C@H]3[C@H]2OCCN3CC2CCOCC2)ccn1", "INHIBITION": 68.8}, {"compound": "O=C(O)c1ccccc1-c1cnc(CNC(=O)C2CCOCC2)nc1", "INHIBITION": -17.35}, {"compound": "O=C(c1cscn1)N1CC[C@@H]2[C@@H]1CCN2CC1CCOC1", "note": "(stereo partly drawn)", "INHIBITION": 49.4}, {"compound": "CN1CCn2c(-c3cccc(F)c3)cnc2C12CCN(CC1CC1)CC2", "INHIBITION": 8.85}, {"compound": "O=C(O)CNc1cc(-c2nccnc2N2CCCC2)c2cc[nH]c2n1", "INHIBITION": 51.8}, {"compound": "Cc1nn(C)c(C)c1C1CCCN1CC(=O)Nc1ccc(Cl)cn1", "note": "(stereo not drawn)", "INHIBITION": -48.4}, {"compound": "Cn1cc(C2COC3(CCN(C(=O)c4cccn4C)CC3)C2)cn1", "note": "(stereo not drawn)", "INHIBITION": 36.9}, {"compound": "Cc1nccn1CC1CCCN(Cc2ccc(-c3cccnc3)cc2)C1", "note": "(stereo not drawn)", "INHIBITION": 66.7}, {"compound": "COc1cc(C(=O)Nc2nc(C)no2)cc(OC)c1Br", "INHIBITION": 91.4}, {"compound": "N#CCCn1cnc2c(Br)cc(Br)cc2c1=O", "INHIBITION": 44.2}, {"compound": "Cn1ccc(NC(=O)Cc2cccc(F)c2)n1", "INHIBITION": -74.2}]}]}
